Source: paper PMC4336329 (PLoS ONE, 2015)
About 14,000 (4.5%) of roughly 310,000 compounds showed an effect of 50% or more. The effect is printed as a negative number. For the sample, strong results were picked, then their nearest neighbours and some compounds at random.

Molecular target: human ether-à-go-go-related gene (hERG) potassium channel (human, UniProt Q12809)
Experiment: primary screen, population patch clamp on CHO cells stably expressing hERG; higher = less effect of the substance
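Note: peak tail current of the secondary pulse compared with the same well before compound.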

Chain of human ether-à-go-go-related gene (hERG) potassium channel (Q12809 whole entry, looked up): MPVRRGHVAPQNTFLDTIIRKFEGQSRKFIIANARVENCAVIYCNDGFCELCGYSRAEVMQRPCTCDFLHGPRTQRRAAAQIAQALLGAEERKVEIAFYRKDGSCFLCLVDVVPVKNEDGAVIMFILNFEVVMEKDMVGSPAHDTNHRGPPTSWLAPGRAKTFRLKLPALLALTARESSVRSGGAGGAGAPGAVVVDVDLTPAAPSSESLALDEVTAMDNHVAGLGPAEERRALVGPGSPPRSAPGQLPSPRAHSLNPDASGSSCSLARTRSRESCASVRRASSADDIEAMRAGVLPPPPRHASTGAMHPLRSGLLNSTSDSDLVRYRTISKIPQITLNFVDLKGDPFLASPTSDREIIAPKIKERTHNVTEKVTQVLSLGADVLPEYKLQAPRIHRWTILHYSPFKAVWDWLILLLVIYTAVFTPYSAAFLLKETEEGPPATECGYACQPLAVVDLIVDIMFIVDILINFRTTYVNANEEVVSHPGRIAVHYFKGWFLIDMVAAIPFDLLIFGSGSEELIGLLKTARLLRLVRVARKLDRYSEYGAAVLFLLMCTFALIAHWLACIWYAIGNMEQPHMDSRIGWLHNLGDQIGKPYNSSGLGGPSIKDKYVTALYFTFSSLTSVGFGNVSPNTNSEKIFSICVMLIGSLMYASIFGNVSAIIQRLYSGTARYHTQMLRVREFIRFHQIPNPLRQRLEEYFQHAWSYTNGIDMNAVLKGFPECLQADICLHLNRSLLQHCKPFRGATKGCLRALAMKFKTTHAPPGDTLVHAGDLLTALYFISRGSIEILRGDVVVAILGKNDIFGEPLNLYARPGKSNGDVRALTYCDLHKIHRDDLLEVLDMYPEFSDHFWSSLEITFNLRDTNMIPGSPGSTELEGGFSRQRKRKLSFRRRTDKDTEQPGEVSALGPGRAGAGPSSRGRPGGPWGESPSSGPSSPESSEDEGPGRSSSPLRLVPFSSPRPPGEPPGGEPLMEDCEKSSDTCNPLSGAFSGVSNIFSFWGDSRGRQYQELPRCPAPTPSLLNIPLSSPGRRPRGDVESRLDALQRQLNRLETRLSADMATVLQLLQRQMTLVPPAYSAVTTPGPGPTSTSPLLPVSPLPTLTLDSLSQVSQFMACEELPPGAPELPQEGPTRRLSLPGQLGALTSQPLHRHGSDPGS

Row | Structure (SMILES) | hERG current change (%, negative = inhibition) at 10uM
1 | O=C(CC1CCCC1)Nc1cc(S(=O)(=O)N2CCOCC2)ccc1O | 4.05%
2 | CC(C)Oc1cccc(C(=O)C2CCCN(Cc3cnn(C(C)C)c3)C2)c1 (centres unmarked) | -36.3%
3 | COc1ccc(OC)c(NC(=O)C2CCCN(S(=O)(=O)c3c(C)noc3C)C2)c1 (centres unmarked) | -16.8%
4 | Cc1cc(C)nc(SCc2cn3c(C)cccc3n2)n1 | 6.36%
5 | CNC(=O)Oc1ccc2c(c1)C(=O)c1ccccc1CO2 | 6.76%
6 | COc1ccccc1N1CCN(Cc2cccc(OC)c2OC)CC1 | -12.5%
7 | CC1CCN(CC(=O)Nc2ccc(S(=O)(=O)N3CCC(C)CC3)cc2)CC1.Cl | -42.8%
8 | CCCn1c(SCc2nc(-c3cccs3)no2)nnc1-c1ccncc1 | -4.13%
9 | COc1ccc(CN2CCN(C(=O)c3ccco3)CC2)cc1OC.O=C(O)C(=O)O | 16.8%
10 | O=C(CCC(=O)NNC(=O)COc1ccc(Br)cc1)NCc1ccccc1 | 19.6%
11 | O=C(NC(=S)Nc1cccc(F)c1)c1cccc([N+](=O)[O-])c1 | 20.6%
12 | O=C(Nc1cccc(C(=O)O)c1)/C(=C\c1ccccc1Cl)NC(=O)c1ccco1 | 6.89%
13 | COc1cccc(CN2CCN(Cc3ccc4cccc(F)c4n3)CC2CCO)c1 (centres unmarked) | -39.9%
14 | COc1ccc(CN2CCCC(C(=O)Nc3cccc(-n4cnnn4)c3)C2)c(C)c1C (centres unmarked) | -62.7%
15 | CCN(CC(=O)NCc1cccs1)S(=O)(=O)c1ccc(F)cc1 | -85%
16 | CSCCC(NC(=O)c1ccc(Cl)cc1Cl)C(=O)NNC(=O)c1csc(N2CCOCC2)n1 (centres unmarked) | -56.8%
17 | O=C(NCc1ccccc1)C1=C[C@@H](c2ccccc2)C[C@@H](OCc2ccc(CO)cc2)O1 | -14.4%
18 | COc1ccc(-n2cc(CN(C)C(C)c3ccncn3)c(-c3cccc(F)c3)n2)cc1 (centres unmarked) | -39.9%
19 | O=C(c1ccco1)N1N=C(c2ccc(Br)cc2)CC1c1ccco1 (centres unmarked) | 18.5%
20 | Nc1nc(NC(=O)c2cccnc2)nn1-c1ccccc1 | 18.8%
21 | O=C(Cc1ccccc1)Nc1ccc2oc(-c3ccncc3)nc2c1 | 0.815%

Row | Structure (SMILES) | hERG current change (%, negative = inhibition) at 10uM
22 | O=C(NCCCn1ccnc1)C1CCCN(S(=O)(=O)c2cc(Cl)ccc2Cl)C1 (centres unmarked) | -60.3%
23 | CC(C)(C)c1ccc(OCCCNC2CCCC2)cc1.O=C(O)C(=O)O | -54.5%
24 | CCc1cc(=O)oc2cc(C)cc(OCC(=O)NCCCN3CCOCC3)c12 | -11.1%
25 | COCCNC(=O)C(OC(=O)C1=Cc2ccccc2OC1)C(C)C (centres unmarked) | 10.3%
26 | CC(=O)Nc1ccc(Sc2ncccc2C(=O)Nc2ccc(F)cc2)cn1 | 13.9%
27 | O=C(Nc1cc([N+](=O)[O-])ccc1Cl)C1CC1 | 14.1%
28 | COCCNC(=O)c1ccc(CS(=O)(=O)c2c(Cl)cccc2Cl)o1 | 0.994%
29 | CCN1CCN(c2cc(C)c3cc(NC(=S)NCc4cccs4)ccc3n2)CC1 | -59.7%
30 | COc1ccc(NC(=O)NC2(C(=O)N3CCCC3)CCCCC2)cc1 | 22%
31 | COc1ccc(Cn2c(=O)oc3ccc(C)cc32)cc1 | 1.22%
32 | COc1ccccc1NC(=O)CN1CCN(CC(=O)Nc2ccc(OCc3ccccc3)cc2)CC1 | -25.1%
33 | COc1cccc(C(=O)NCCCNC(=O)c2cccc(OC)c2)c1 | 1.43%
34 | Cc1cc(C)nc(N2CCC(C(=O)NCc3ccccc3F)CC2)n1 | 27%
35 | Cc1cc(NC(=O)CSc2nnc(-c3ccco3)n2Cc2ccco2)no1 | -24.7%
36 | C=CCSc1ncnc2sc(C)c(C)c12 | 9.87%
37 | CN(C)CCOCCOc1ccc(Cl)cc1Br.O=C(O)C(=O)O | -42.6%
38 | CN(Cc1ccc(OC(F)F)cc1)C(=O)c1ccccc1Sc1ccccc1C#N | -60.5%
39 | CC(=O)c1ccc(NC(=O)CN2CCC(NC(=O)C3CCCCC3)CC2)cc1 | -6.72%
40 | Cc1ccc(-n2c(=O)[nH]c3cc(C(=O)NC4CCN(Cc5ccccc5)CC4)ccc3c2=O)cc1 | 11.2%
41 | COc1ccc(NS(=O)(=O)c2cccc(C(=O)NNC(=O)CNC(=O)c3ccco3)c2)cc1 | 12.8%
42 | COc1ccc(N2CCN(C(c3ccc4ncccc4c3)c3nnnn3C(C)C)CC2)cc1 (centres unmarked) | -51.7%

Row | Structure (SMILES) | hERG current change (%, negative = inhibition) at 10uM
43 | CCOC(=O)C1CCCN(C(=O)COc2ccc(S(=O)(=O)N(CC)c3ccccc3)cc2)C1 (centres unmarked) | -51.8%
44 | NC(=O)N/N=C/c1ccccc1OCC(=O)NCc1ccccc1 | -3.76%
45 | Cc1nc2nc(NC(=O)c3ccco3)nn2c(C)c1Cl | -1.18%
46 | CCN(CC)CCSc1nc2ccc(OC)cc2[nH]1.Cl | -64.7%
47 | O=C(CCNC(=O)c1ccc([N+](=O)[O-])cc1)NCCc1ccccc1 | -27.8%
48 | CC(=O)N1N=C(c2cccc([N+](=O)[O-])c2)OC1(C)CC(=O)Nc1ccccc1 (centres unmarked) | -12%
49 | O=C(Cc1ccc(S(=O)(=O)N2CCOCC2)s1)N1CCN(S(=O)(=O)c2cccc([N+](=O)[O-])c2)CC1 | -27.1%
50 | Cc1nnc(SCC(=O)OC2CC(C)CCC2C(C)C)[nH]c1=O (centres unmarked) | 11.1%
51 | C=CC(C)(C)O[C@@H]1O[C@H](CO)[C@@H](O)[C@H](O)[C@H]1O | 40.6%
52 | Cn1nc(C(=O)N2CCN(c3ccc(F)cc3)CC2)c2c1-c1ccccc1S(=O)(=O)C2 | -54.3%
53 | O=C(Cc1cn(-c2ccccc2)nc1-c1ccccc1)N1CCCCC1 | -18.3%
54 | NS(=O)(=O)c1ccc(CCNC(=O)/C=C/c2cccc([N+](=O)[O-])c2)cc1 | -13.7%
55 | CCOC(=O)N1CCN(c2c(-c3ccccc3)c3cc(Cl)ccc3[nH]c2=O)CC1 | -11.4%
56 | CCOC(=O)C1CCN(S(=O)(=O)c2ccc(OC)c(C(=O)N3CCCCCC3)c2)CC1 | -12.5%
57 | CCN(CC(=O)NC(=O)NC1CCCCC1)Cc1nc2ccccc2c(=O)[nH]1 | -8.1%
58 | O=C(NCCCCCCCCCNC(=O)C(F)(F)F)C(F)(F)F | -4.99%
59 | O=P(COCCO)(c1ccccc1)c1ccccc1 | -4.96%
60 | CCn1c(SCC(=O)Nc2nc3c(s2)CCCC3)nnc1-c1ccccc1 | -56.2%
61 | O=C(O)/C=C/C(=O)NNC(=O)c1ccccc1Br | 2.8%
62 | Cc1cc2c(c(N)n1)c(=O)oc1ccccc12 | 13.9%
63 | CC(C)Cn1c(SCC(=O)N(C)C2CCS(=O)(=O)C2)nc2cc(Cl)ccc2c1=O (centres unmarked) | -31.5%

Row | Structure (SMILES) | hERG current change (%, negative = inhibition) at 10uM
64 | O=C(CCn1c(=O)oc2ccccc21)N1CCN(c2ccc(F)cc2)CC1 | -58%
65 | Cc1nc2ccccn2c(=O)c1CCN1CCC(C(=O)c2ccc(F)cc2)CC1 | -73.3%
66 | O=C(CN1CCC(n2nnc3cc(F)ccc32)CC1)NC1CC1 | -4.99%
67 | Cc1ccc(NS(=O)(=O)c2ccc3c(c2)c(=O)n(C)c(=O)n3C)cc1F | -15.5%
68 | CCC(C)(C)C1CCC(=NNC(=S)Nc2ccccc2)CC1 (centres unmarked) | 11.4%
69 | CC1CCC(NC(=O)c2ccc3snnc3c2)CC1 (centres unmarked) | 21.3%
70 | COc1cccc(C2CC(c3cccc(NS(C)(=O)=O)c3)=NN2C(=O)c2ccccc2)c1OC (centres unmarked) | -40.5%
71 | CCCSc1nc2c(c(=O)n(C)c(=O)n2C)n1Cc1ccc(C)cc1 | -3.8%
72 | CC(C)(C)n1nnnc1C(c1ccc2ncccc2c1)N1CCC(O)CC1 (centres unmarked) | 12.4%
73 | Cc1onc(-c2ccccc2)c1C(=O)Nc1sc2c(c1C#N)CCC2 | 1.63%
74 | CC(C)CCn1c(CN2CCN(c3cccc(Cl)c3)CC2)nc2c1c(=O)n(C)c(=O)n2C | -5.6%
75 | CC(C)c1cccc(C(C)C)c1OCCCCN1CCCC1 | -22.7%
76 | Cn1c(CN2CCOCC2)nc2cc(NC(=O)c3ccc(Cl)cc3)ccc21 | -34.2%
77 | CCN(CC(=O)Nc1ccc(OC)cc1)C(=O)CSCC(=O)Nc1ccc(C)cc1 | -23.5%
78 | OCCN1CCN(CC#CCC(c2ccccc2)c2ccccc2)CC1 | -22.9%
79 | Cc1onc(-c2c(Cl)cccc2Cl)c1C(=O)NCc1cccs1 | -9.65%
80 | CC1CC(OCC(O)CN2CCN(Cc3ccccc3)CC2)CC(C)(C)C1.Cl (centres unmarked) | -43.5%
81 | COc1ccc(CNC(=O)C2=CC(c3ccc(OC)cc3)=NS(=O)(=O)N2C)cc1 | -54.5%
82 | COc1ccc(N2CCN(C(=O)C(NC(=O)c3c(F)cccc3F)C(C)C)CC2)cc1 (centres unmarked) | 10.5%
83 | C/C(=N\N1CCN(Cc2ccc(C)cc2)CC1)c1ccco1 | -67.6%
